Our source for the outcome and AC50 values is PubChem BioAssay (EPA / NIEHS).

Holding throughout (details): mRNA level, 48 h; actives raise or lower the signal
Read-out in test [1]: ABC Transporter (ABCC2), ABCC2 (gene 1244)
Kind of test: LTEA_HepaRG_ABCC2: Life Technologies and Expression Analysis (LTEA) Assay for ABC Transporter (ABCC2) using HepaRG (AID 2283464). Summed up: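 Endpoint is ABCC2 transcript level from qRT-PCR, normalized to three housekeeping genes and fitted bidirectionally relative to DMSO. Human HepaRG cells received test chemical for 48 h at up to 100 uM (8 points, half-log steps, 0.5% DMSO), duplicate wells.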

Read-out in test [2]: Broad substrate specificity ATP-binding cassette transporter ABCG2 (Homo sapiens) (UniProt Q9UNQ0)
The test can be described thus: LTEA_HepaRG_ABCG2: Life Technologies and Expression Analysis (LTEA) Assay for ABC Transporter (ABCG2) using HepaRG (AID 2283465). Summed up:
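HepaRG, 48 h exposure, 8-pt half-log series from 100 uM, 0.5% DMSO vehicle, duplicates. Readout: ABCG2 transcript by qRT-PCR (Fluidigm array), housekeeping-normalized; bidirectional curve fit relative to DMSO baseline.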

Read-out in test [3]: ATP-citrate lyase (ACLY), ACLY (gene 47)
The test can be described thus: LTEA_HepaRG_ACLY: Life Technologies and Expression Analysis (LTEA) Assay for ATP-citrate lyase (ACLY) using HepaRG (AID 2283466). The method in brief: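 qRT-PCR readout of ACLY transcript after 48 h chemical treatment of HepaRG cells; expression normalized to three housekeeping genes. Eight-point half-log series, highest 100 uM, 0.5% DMSO vehicle. Gain or loss fitted against DMSO baseline.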

Read-out in test [4]: Peroxisomal acyl-coenzyme A oxidase 1 (ACOX1) gene, ACOX1 (gene 51)
Kind of test: LTEA_HepaRG_ACOX1: Life Technologies and Expression Analysis (LTEA) Assay for Peroxisomal acyl-coenzyme A oxidase 1 (ACOX1) gene using HepaRG (AID 2283467). Summed up: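 HepaRG, 48 h chemical exposure, 8-pt half-log series from 100 uM top, 0.5% DMSO vehicle, duplicates. Readout: ACOX1 mRNA by Fluidigm qRT-PCR, housekeeping-normalized; bidirectional fit vs DMSO baseline.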

Read-out in test [5]: Alkaline Phosphatase, Placental (ALPP) gene, ALPP (gene 250)
Kind of test: LTEA_HepaRG_ALPP: Life Technologies and Expression Analysis (LTEA) Assay for Alkaline Phosphatase, Placental (ALPP) gene using HepaRG (AID 2283468).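 On AC50: differentiated human HepaRG liver cells in serum-free induction medium.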 Summed up: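 ALPP transcript level, measured by qRT-PCR and normalized to three housekeeping genes (ACTB, GAPDH, POLR2A), after 48 h dosing of differentiated HepaRG in serum-free induction medium. Top concentration 100 uM with half-log dilutions (8 points, 0.5% DMSO, duplicates); bidirectional fitting relative to DMSO.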

Read-out in test [6]: Bcl-2 (BAD) gene, BAD (gene 572)
The test can be described thus: LTEA_HepaRG_BAD: Life Technologies and Expression Analysis (LTEA) Assay for Bcl-2 (BAD) gene using HepaRG (AID 2283469). Summed up:
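HepaRG, 48 h exposure, 8-pt half-log curve from 100 uM in 0.5% DMSO, duplicates. Readout: TaqMan qRT-PCR for BAD mRNA, housekeeping-normalised (ACTB/GAPDH/POLR2A); gain or loss fitted against DMSO baseline.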

Read-out in test [7]: Bcl-2 (BAX) gene, BAX (gene 581)
Kind of test: LTEA_HepaRG_BAX: Life Technologies and Expression Analysis (LTEA) Assay for Bcl-2 (BAX) gene using HepaRG (AID 2283470). The method in brief: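 qRT-PCR read-out of BAX mRNA, normalized to three housekeeping genes, after 48 h chemical exposure of human HepaRG cells in serum-free induction medium; eight-point half-log series, top 100 uM, 0.5% DMSO vehicle; bidirectional fit versus DMSO.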

Read-out in test [8]: adenosine kinase (ADK) gene, ADK (gene 132)
Kind of test: LTEA_HepaRG_ADK: Life Technologies and Expression Analysis (LTEA) Assay for adenosine kinase (ADK) gene using HepaRG (AID 2283471). Summed up: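 Following 48 h exposure of HepaRG cells in 0.5% DMSO (top concentration 100 uM, duplicate wells), ADK mRNA induction or suppression was measured by qRT-PCR, normalised to ACTB/GAPDH/POLR2A, and fitted bidirectionally relative to vehicle.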

Read-out in test [9]: Alpha-fetoprotein (AFP) gene, AFP (gene 174)
The test can be described thus: LTEA_HepaRG_AFP: Life Technologies and Expression Analysis (LTEA) Assay for Alpha-fetoprotein (AFP) gene using HepaRG (AID 2283472). Summed up: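 qRT-PCR (Fluidigm TaqMan) readout of AFP transcript, normalized to three housekeeping genes, fitted bidirectionally against 0.5% DMSO baseline. HepaRG cells received chemicals for 48 h in serum-free induction medium, top concentration 100 uM, half-log steps.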

Read-out in a further test: BCL2L11 (gene 10018)
The test can be described thus: LTEA_HepaRG_BCL2L11: Life Technologies and Expression Analysis (LTEA) Assay for Bcl-2 (BCL2L11) gene using HepaRG (AID 2283473). Summed up:
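BCL2L11 transcript levels are measured by Fluidigm qRT-PCR, normalized to three housekeeping genes. HepaRG cultures were plated 48 h, then treated 48 h with test chemical (top 100 uM, half-log, 0.5% DMSO vehicle); curves were fitted bidirectionally against DMSO.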

Read-out in test [10]: Apolipoprotein A-V (APOA5) gene, APOA5 (gene 116519)
The test can be described thus: LTEA_HepaRG_APOA5: Life Technologies and Expression Analysis (LTEA) Assay for Apolipoprotein A-V (APOA5) gene using HepaRG (AID 2283474). Summed up:
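APOA5 transcript levels were quantified by qRT-PCR, normalized to three housekeeping genes, after 48 h chemical treatment of HepaRG cells (8 points, 100 uM maximum, half-log steps, 0.5% DMSO). Curves fitted in both directions against vehicle.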

Read-out in test [11]: Apoptosis regulator Bcl-2 (Homo sapiens) (UniProt P10415)
The test can be described thus: LTEA_HepaRG_BCL2: Life Technologies and Expression Analysis (LTEA) Assay for Bcl-2 gene using HepaRG (AID 2283475). Summed up:
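qRT-PCR read-out (Fluidigm TaqMan) of BCL2 transcript, normalised to three housekeeping genes, after 48 h chemical exposure of HepaRG cells; 8-point half-log series, top 100 uM, 0.5% DMSO vehicle. Gain or loss of signal fitted relative to DMSO baseline.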

Read-out in test [12]: Bcl-2 (BID) gene, BID (gene 637)
The test can be described thus: LTEA_HepaRG_BID: Life Technologies and Expression Analysis (LTEA) Assay for Bcl-2 (BID) gene using HepaRG (AID 2283476). The method in brief: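 HepaRG, 48 h exposure, 8-pt half-log series, top 100 uM, 0.5% DMSO vehicle, duplicates. Readout: BID mRNA by TaqMan qRT-PCR; housekeeping-normalized; bidirectional curve fit vs DMSO baseline.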

Read-out in the next test: Caspase-3 (Homo sapiens) (UniProt P42574)
The test can be described thus: LTEA_HepaRG_CASP3: Life Technologies and Expression Analysis (LTEA) Assay for cysteine-aspartic acid protease (CASP3) using HepaRG (AID 2283477). Summed up: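 Expression of CASP3 was quantified by TaqMan qRT-PCR against three housekeeping genes (ACTB, GAPDH, POLR2A), bidirectionally versus 0.5% DMSO. HepaRG cultures received compounds in duplicate, top 100 uM with half-log steps, for 48 h in serum-free induction medium.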

Read-out in test [13]: Cytochrome P450 (CYP24A1), CYP24A1 (gene 1591)
Kind of test: LTEA_HepaRG_CYP24A1: Life Technologies and Expression Analysis (LTEA) Assay for Cytochrome P450 (CYP24A1) using HepaRG (AID 2283478). Summed up:
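mRNA of CYP24A1 quantified by TaqMan qRT-PCR (ACTB/GAPDH/POLR2A normalization) after 48 h chemical exposure of HepaRG cells, top concentration 100 uM, half-log steps, 0.5% DMSO vehicle, duplicates. Curves fitted bidirectionally against DMSO baseline.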

Read-out in test [14]: Cytochrome P450 (CYP1A2), CYP1A2 (gene 1544)
Kind of test: LTEA_HepaRG_CYP1A2: Life Technologies and Expression Analysis (LTEA) Assay for Cytochrome P450 (CYP1A2) using HepaRG (AID 2283479). Summed up: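 CYP1A2 transcript measured by TaqMan qRT-PCR against three housekeeping genes after 48-hour chemical exposure of HepaRG cells. Eight-point half-log series topping at 100 uM in 0.5% DMSO, duplicates; gain or loss fitted relative to vehicle.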

Read-out in test [15]: cysteine-aspartic acid protease (CASP8), CASP8 (gene 841)
The test can be described thus: LTEA_HepaRG_CASP8: Life Technologies and Expression Analysis (LTEA) Assay for cysteine-aspartic acid protease (CASP8) using HepaRG (AID 2283480). Summed up:
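qRT-PCR readout of CASP8 mRNA, normalized to three housekeeping genes, after 48 h chemical exposure of HepaRG cells; 8-point half-log series, top 100 uM, 0.5% DMSO vehicle. Bidirectional curve fitting against DMSO baseline.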

Read-out in test [16]: Cytochrome P450 (CYP2B6), CYP2B6 (gene 1555)
The test can be described thus: LTEA_HepaRG_CYP2B6: Life Technologies and Expression Analysis (LTEA) Assay for Cytochrome P450 (CYP2B6) using HepaRG (AID 2283481). The method in brief: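 CYP2B6 transcript level quantified by qRT-PCR against three housekeeping genes, fitted bidirectionally relative to DMSO. HepaRG cultures received chemicals for 48 h, 8-point half-log series from 100 uM in 0.5% DMSO, duplicate wells, serum-free induction medium.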

Read-out in test [17]: Cytochrome P450 2C19 (Homo sapiens) (UniProt P33261)
Kind of test: LTEA_HepaRG_CYP2C19: Life Technologies and Expression Analysis (LTEA) Assay for CYP2C19 using HepaRG (AID 2283482). Summed up:
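CYP2C19 transcript levels by qRT-PCR, normalized to three housekeeping genes, in HepaRG cells after 48 h chemical exposure. Eight-point half-log series topping at 100 uM, 0.5% DMSO vehicle. Increases and decreases both fitted against DMSO.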

Read-out in the next test: CYP2C8 (gene 1558)
Kind of test: LTEA_HepaRG_CYP2C8: Life Technologies and Expression Analysis (LTEA) Assay for CYP2C8 using HepaRG (AID 2283483). The method in brief: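 HepaRG (human liver line), 48 h chemical exposure, 8-pt half-log series from 100 uM, 0.5% DMSO vehicle. Readout: CYP2C8 transcript by qRT-PCR, housekeeping-normalized. Bidirectional fit vs DMSO baseline.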

Active and inactive are the calls of the source. How the source made its calls: active means hit-call score of the fitted dose curve at least 0.9, where 1 is the maximum; inactive means score below 0.9.

Cytochrome P450 2C19 (Homo sapiens), sequence (P33261 whole entry, looked up): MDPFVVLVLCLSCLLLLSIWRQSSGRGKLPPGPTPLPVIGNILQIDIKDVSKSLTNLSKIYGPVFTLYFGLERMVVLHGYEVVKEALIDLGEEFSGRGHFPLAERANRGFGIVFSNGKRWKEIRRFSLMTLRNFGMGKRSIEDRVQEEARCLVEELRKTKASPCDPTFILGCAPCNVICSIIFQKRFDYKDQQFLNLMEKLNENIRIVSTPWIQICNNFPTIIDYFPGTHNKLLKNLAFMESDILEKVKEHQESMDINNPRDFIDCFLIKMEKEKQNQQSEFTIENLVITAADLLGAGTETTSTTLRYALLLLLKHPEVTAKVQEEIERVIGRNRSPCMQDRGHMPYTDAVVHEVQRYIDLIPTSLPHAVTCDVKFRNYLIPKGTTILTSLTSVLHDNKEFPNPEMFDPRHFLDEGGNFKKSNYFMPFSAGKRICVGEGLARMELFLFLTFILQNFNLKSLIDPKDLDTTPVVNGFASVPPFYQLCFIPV
Apoptosis regulator Bcl-2 (Homo sapiens), sequence (P10415 whole entry, looked up): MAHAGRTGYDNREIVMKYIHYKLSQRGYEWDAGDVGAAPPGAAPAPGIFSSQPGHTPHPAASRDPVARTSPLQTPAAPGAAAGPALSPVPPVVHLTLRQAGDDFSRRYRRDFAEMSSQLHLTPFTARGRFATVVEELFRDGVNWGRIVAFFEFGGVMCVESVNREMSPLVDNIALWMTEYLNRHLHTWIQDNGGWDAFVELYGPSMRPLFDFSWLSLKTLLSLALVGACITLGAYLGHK
Caspase-3 (Homo sapiens), sequence (P42574 whole entry, looked up): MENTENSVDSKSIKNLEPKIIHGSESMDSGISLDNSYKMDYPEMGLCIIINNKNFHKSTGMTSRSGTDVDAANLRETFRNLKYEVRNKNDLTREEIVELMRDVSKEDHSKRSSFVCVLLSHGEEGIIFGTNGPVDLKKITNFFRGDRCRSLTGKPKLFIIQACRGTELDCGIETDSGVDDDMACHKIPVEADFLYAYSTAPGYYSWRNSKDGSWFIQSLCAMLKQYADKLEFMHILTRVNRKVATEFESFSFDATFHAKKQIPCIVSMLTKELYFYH
Broad substrate specificity ATP-binding cassette transporter ABCG2 (Homo sapiens), sequence (Q9UNQ0 whole entry, looked up): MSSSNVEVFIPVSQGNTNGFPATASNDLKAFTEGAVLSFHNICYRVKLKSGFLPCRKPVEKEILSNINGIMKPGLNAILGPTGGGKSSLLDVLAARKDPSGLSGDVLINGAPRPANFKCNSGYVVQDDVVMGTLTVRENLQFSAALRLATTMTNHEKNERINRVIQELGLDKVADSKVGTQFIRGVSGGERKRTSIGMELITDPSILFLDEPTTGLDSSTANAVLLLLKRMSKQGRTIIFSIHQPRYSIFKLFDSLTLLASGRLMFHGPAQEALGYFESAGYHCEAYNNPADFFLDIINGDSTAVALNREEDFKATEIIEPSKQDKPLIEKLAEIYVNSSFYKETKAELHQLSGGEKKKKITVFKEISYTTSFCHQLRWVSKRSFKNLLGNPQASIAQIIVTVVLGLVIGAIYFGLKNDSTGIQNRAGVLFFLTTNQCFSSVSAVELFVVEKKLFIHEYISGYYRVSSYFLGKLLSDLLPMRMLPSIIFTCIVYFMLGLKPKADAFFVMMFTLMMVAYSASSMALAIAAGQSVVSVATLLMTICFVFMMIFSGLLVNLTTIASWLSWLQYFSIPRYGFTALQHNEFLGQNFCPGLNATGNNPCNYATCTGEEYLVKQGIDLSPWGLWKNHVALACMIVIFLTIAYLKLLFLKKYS

On to `OCCCBr`, for which the molecule was classed as inactive in test [1], in [2], in test [3], in test [4], in test [5] and in [6]. The molecule was classed as inactive (in test [7]; in test [8]; in [9]; with BCL2L11 (gene 10018); in [10]; in test [11]). Further, the result (in [12]; with Caspase-3 (Homo sapiens); in test [13]; in test [14]; in [15]; in test [17]) was inactive. In the test with CYP2C8 (gene 1558), the call was inactive. Moreover, the AC50 in test [16] was 40.8 µM (active).
Regarding `Cc1ccc(N)cc1`, the outcome in [1], in test [2], in test [3], in [4], in [5] and in test [6] was inactive. Moreover, the result (in test [7]; in [8]; in test [9]; in the test with BCL2L11 (gene 10018); in test [10]; in [11]) was inactive. Besides, the outcome (in [12]; with Caspase-3 (Homo sapiens); in [13]; in [14]; in test [15]; in test [17]) was inactive. Moreover, in the test with CYP2C8 (gene 1558), the molecule was called inactive. The AC50 in [16] was 16.5 µM (active).
`Cc1ccc(N)c(N)c1`: the outcome in test [1], in test [2], in [3], in [4], in test [5] and in test [6] was inactive. Besides, the molecule was called inactive (in [7]; in test [8]; in [9]; with BCL2L11 (gene 10018); in test [10]; in test [12]). For the same molecule, the outcome (with Caspase-3 (Homo sapiens); in test [13]; in test [15]; in test [17]; with CYP2C8 (gene 1558)) was inactive. The results for the AC50 in [14] and in test [16] were 38.3 µM (active) and 50 µM (active), respectively.
Regarding `CN(C)c1ccc(C(=O)c2ccc(N(C)C)cc2)cc1`, the molecule was classed as inactive in [1], in test [2], in test [3], in [4], in test [6] and in [7]. Moreover, the molecule was called inactive (in test [8]; with BCL2L11 (gene 10018); in test [10]; in [12]; with Caspase-3 (Homo sapiens); in test [15]). For the same molecule, the molecule was classed as inactive (in [17]; in the test with CYP2C8 (gene 1558)). In addition, the AC50 in [5] is 3.13 µM (active); in test [9] it was 50 µM (active); in test [11], 8.06 µM (active); in [14] it was 12.1 µM (active).
